IL1B secr inh – blocks inflammasome-driven IL-1 beta release. THP-1 LPS/ATP IL-1B secretion, AlphaLISA, 16 h; hits give low values. activity change, % at 57.5 µM. 360,000 compounds, 4.7% hits; in the data active = activity change below about -50%; inconclusive = mostly about -30% to -49%
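THP-1 cells pretreated 1 hr with compounds (up to 57.5 uM final), then stimulated with LPS (250 ng/mL final) plus ATP (1.25 mM final); secreted IL-1B measured by AlphaLISA after 16 hr, decreased signal indicating inhibition.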
LDHA block – LDHA (human) enzyme inhibition; purified LDHA, NADH/diaphorase-resazurin fluorescence; hits give low values; activity change, % (values are at about 110 or 230 µM); 480,000 compounds, 0.15% hits; AID 1347041; in the data active = activity change below about -30%; inconclusive = mostly about -25% to -30%;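 note: plate controls were DMSO wells for no effect and wells without enzyme for full effect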
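Human LDH5 at 2 nM final in Tris HCl pH 7.4 with 0.06 mM NADH and 0.2 mM pyruvate, reacted 5 minutes at room temperature. Remaining NADH coupled via diaphorase/resazurin; resorufin fluorescence read at 0 and 20 minutes, normalized to enzyme-free and DMSO wells.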
RORg inh – ROR gamma (mouse) transcription inhibition | Drosophila S2 Gal4-RORgamma UAS-luciferase reporter, 20 h | Potency, µM (doses to about 53.6 µM), for inactives: at the top dose activity change, negative = inhibition, hits mostly inhibitors | P51450 | AID 2551 | 310,000 compounds, 5.4% hits; note: potency is the fitted concentration of half-maximal effect; nearly all actives have a fitted effect of over 60% in size
Target sequence (P51450 whole entry, looked up, the tested form may be a part): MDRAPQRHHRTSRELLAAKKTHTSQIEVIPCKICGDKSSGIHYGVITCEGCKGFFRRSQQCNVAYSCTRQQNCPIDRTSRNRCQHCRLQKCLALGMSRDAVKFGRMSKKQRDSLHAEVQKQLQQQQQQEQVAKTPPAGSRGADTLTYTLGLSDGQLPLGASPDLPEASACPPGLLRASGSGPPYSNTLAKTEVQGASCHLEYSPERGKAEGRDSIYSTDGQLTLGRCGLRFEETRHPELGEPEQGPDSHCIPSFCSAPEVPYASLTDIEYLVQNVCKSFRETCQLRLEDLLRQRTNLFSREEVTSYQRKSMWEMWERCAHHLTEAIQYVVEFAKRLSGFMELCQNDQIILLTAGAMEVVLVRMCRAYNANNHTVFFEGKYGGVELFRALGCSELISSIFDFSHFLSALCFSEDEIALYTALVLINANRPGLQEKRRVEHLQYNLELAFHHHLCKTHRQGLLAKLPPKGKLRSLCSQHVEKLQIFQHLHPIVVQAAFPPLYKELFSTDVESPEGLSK
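In this cell-based reporter format, copper sulfate (700 uM final) drives Gal4–ROR gamma fusion expression from a metallothionein promoter in Drosophila Schneider cells; compounds preincubated 1 hr, reporter read after 20 hr at ambient temperature.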
DT40 TDP1 CPT – growth inhibition of DT40 Tdp1-/-;hTDP1 cells with camptothecin (screen for TDP1 inhibitors) | chicken DT40 Tdp1-/-;hTDP1 cells + 20 nM CPT, ATP luminescence, 48 h | Potency, µM (top dose mostly 46.2 µM), for inactives: top-dose activity change, negative = growth inhibition, most hits filed as inhibitors | 420,000 compounds, 12% hits | AID 686979; note: potency is the fitted concentration of half-maximal effect; nearly all actives have a fitted effect of over 55% in size
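Chicken DT40 Tdp1-/- cells complemented with human TDP1, 400 cells/well, exposed to compounds plus 20 nM camptothecin for at least 48 h at 37 C; viability read as ATP content by CellTiter-Glo luminescence.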
VP16 counter – inhibits Gal4-VP16 luciferase reporter, ROR gamma counter-screen | Drosophila S2 Gal4-VP16 UAS-luciferase, luminescence, 20 h | Potency, µM (doses to about 53.6 µM), for the others: at the top dose activity, negative = inhibition, hits mostly inhibitors | 310,000 compounds, 3.5% hits | AID 2546;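 note: Gal4-VP16 expression switched on by copper sulfate through the metallothionein promoter; potency is the fitted concentration of half-maximal effect; nearly all actives have a fitted effect of over 50% in size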
DT40 TDP1 no CPT – qHTS for Inhibitors of human tyrosyl-DNA phosphodiesterase 1 (TDP1): qHTS in cells in absence of CPT; DT40 Tdp1-/- hTDP1 cells, no CPT, ATP luminescence, 48 h; Potency, µM (titrated, usually from 46.2 µM), for inactives: top-dose activity change, negative = growth inhibition, most hits filed as inhibitors; 420,000 compounds, 15% hits; AID 686978, 2013; note: potency is the fitted concentration of half-maximal effect; nearly all actives have a fitted effect of over 55% in size
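No-CPT arm: Tdp1-/-;hTDP1 DT40 cells (400/well) plus compounds, incubated ≥48 hr at 37 °C. Readout CellTiter-Glo luminescence.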
* marks the source's active call; other numbers are inactive results; ? = inconclusive; nt = no result shown. Only some compounds are listed: those with a hit (about 18% of all), similar ones and a draw of the others. Unless noted, calls come from the whole dose curve; as a rule, active = well fitted curve in the direction sought with a large enough effect; inconclusive = small, poorly fitted or top-dose-only effect, or another doubt; inactive = no such curve, though single readings can be large; an effect the other way counts as inactive or inconclusive. Unless noted, % is set by controls: 0 for no effect and ±100 for the full control effect.

SMILES	IL1B secr inh	LDHA block	RORg inh	DT40 TDP1 CPT	VP16 counter	DT40 TDP1 no CPT
CCOC(=O)C1=C(C)NC(=O)NC1c1cn(-c2ccccc2)nc1-c1ccc(OC(C)C)c(C)c1 (configuration not stated)	nt	7	nt	nt	nt	nt
O=C1C(Cl)=C(N2CCCCCC2)C(=O)N1c1ccccc1Cl	-14	-1	2%	-6%	0%	11%
CN(CCCNC(=O)CSc1cc(=O)n(C)c2ccc(Cl)cc12)Cc1ccccc1	-54*	0	-35%	?	6%	?
C/C(=N/NC(=O)C1CC1c1ccccc1)c1ccc(CC(C)C)cc1 (configuration not stated)	nt	7	nt	nt	nt	nt
CCN(C(=O)CN1C(=O)c2ccccc2Sc2ccc(C(=O)OC)cc21)c1cccc(C)c1	nt	3	nt	?	nt	23µM*
Cc1cc(=O)oc2ccc(OCC(=O)N3CCC(C)CC3)cc12	-12	0	40%	?	10%	26µM*
COc1ccccc1OC(C)C(=O)Nc1cccc(-c2nc3ccccc3s2)c1 (configuration not stated)	nt	-2	nt	21µM*	nt	12µM*
NC(=O)c1ccc[n+]([O-])c1	nt	9	nt	nt	nt	nt
Cc1ccc(NC(=O)c2c(C)oc3ccc(O)c(CN4CCCC4)c23)c(C)c1	nt	-7	nt	?	nt	?
CCC1CSC(Nc2ccc(C)cc2)=N1 (configuration not stated)	nt	-5	nt	nt	nt	nt
COc1cc(OC)c(NC(=O)CSC2=Nc3ccccc3N=C(c3ccc(F)cc3)C2)cc1Cl	nt	-2	nt	?	nt	?
CCOc1ccccc1NC(=O)c1cc2cc(OC)ccc2oc1=O	nt	3	nt	nt	nt	nt
O=C(COC(=O)/C=C/c1ccc(OC(F)F)cc1)Nc1cccc(S(=O)(=O)N2CCOCC2)c1	-11	0	nt	?	nt	21µM*
Cc1ccc2c(CN(C)Cc3cccc(Cl)c3)cc(=O)oc2c1C	-12	3	30%	?	-4%	29µM*
CSc1ccc(/C=C(/C#N)C(=O)Nc2c(C)cc(C)cc2C)cc1	nt	12	nt	nt	nt	nt
CCN(c1ccc(OC)cc1)S(=O)(=O)c1cc(-c2cc(C)no2)ccc1C(C)C	2	3	2%	?	-27%	21µM*
CC(=O)c1c(C)[nH]c(C(=O)OCc2ccccc2)c1C	-3	-5	14%	?	-14%	21µM*
CC(C)CC(CNc1ccc2nnnn2n1)N1CCCC1 (configuration not stated)	nt	5	nt	nt	nt	nt
COc1cc(C(=O)Nc2cccc3cccnc23)cc(OC)c1OC	-20	-2	-3%	?	-16%	26µM*
CN(C)c1cccc2c(/C=N/O)ccc(N(C)C)c12	7	21	-26%	19%	-7%	-20%
Cc1cc(C)cc(NC(=O)c2cnn3c2NC(C(=O)O)=CC3/C=C/c2ccccc2)c1 (configuration not stated)	nt	-2	nt	nt	nt	nt
COc1ccc(/C=C/c2c([N+](=O)[O-])c(=O)n(C)c(=O)n2C)cc1	-13	-1	-6%	0%	20%	-3%
CCCn1c(=O)[nH]c(=O)c2c1nc(-c1ccc(CC)cc1)n2CCOC	nt	-22	nt	nt	nt	nt
CCC(NC(=O)Cn1cnc2sc(C)c(-c3ccccc3)c2c1=O)c1ccc(C)cc1 (configuration not stated)	nt	0	nt	nt	nt	nt
COc1ccc(N2CCN(Cc3nnc(-c4ccc5c(c4)OCO5)o3)CC2)cc1	nt	1	nt	?	nt	?
SMILES	IL1B secr inh	LDHA block	RORg inh	DT40 TDP1 CPT	VP16 counter	DT40 TDP1 no CPT
COc1ccc(Nc2cc(C)nc(-n3nc(C)cc3C)n2)cc1Cl	nt	-11	nt	0.37µM*	nt	0.15µM*
C[C@H](Nc1ccc(C(F)(F)F)cc1[N+](=O)[O-])C(=O)OCC(=O)NC12CC3CC(CC(C3)C1)C2	nt	14	nt	nt	nt	nt
CCC(C)NC(=O)/C(C#N)=C/c1c(C)[nH]c2ccccc12 (configuration not stated)	nt	3	nt	nt	nt	nt
O=C(c1csnn1)N1CCC2(CCN(Cc3cc(C(F)(F)F)cc(C(F)(F)F)c3)CC2)CC1	nt	nt	-9%	?	2%	23µM*
COc1ccc2sc(-c3ccccc3OC)c(-c3ccc(SC)cc3)c2c1	0	0	nt	-24%	nt	3%
COc1ccc(C(=O)Nc2cccc(-c3cn4ccsc4n3)c2)c(OC)c1	nt	-4	nt	5.2µM*	nt	6.5µM*
Cc1c(CCNC(=O)c2ccc(Br)o2)sc2nc(-c3ccc(F)cc3)nn12	nt	-5	nt	12µM*	nt	4.6µM*
COc1ccc(/C=C2\SC(=S)N(CCC(=O)NC3C=CS(=O)(=O)C3)C2=O)cc1 (configuration not stated)	?	-10	?	-25%	3%	5%
CCOC(=O)c1cc(CC)sc1N1C(=O)CC(Sc2ccccc2C(=O)O)C1=O (configuration not stated)	27	3	?	2.9µM*	?	4.1µM*
CCOc1ccc(S(=O)(=O)N(CC(=O)Nc2ccc3c(c2)OCO3)c2ccccc2)cc1	nt	0	nt	-9%	nt	-6%
CSc1ncnc2c1ncn2CCCNc1ccc(C)c(C)c1	23	3	nt	?	nt	21µM*
C=CCn1c(SCC(=O)Nc2sccc2C(N)=O)nc2ccc(Cl)cc2c1=O	-6	-2	0%	15µM*	-17%	16µM*
O=C(CSc1nc2c(c(C(F)(F)F)n1)CCc1ccccc1-2)NCc1ccco1	29	-9	19%	16µM*	-10%	26µM*
Cc1cc(C)n(C(=O)c2ccc(C)c(S(=O)(=O)N3CCCCCC3)c2)n1	nt	-5	nt	nt	nt	nt
Cc1c(C(=O)N2CCC(C)CC2)c(S(=O)(=O)NCc2ccc(Cl)cc2)c(C)n1C	nt	4	nt	?	nt	-27%
COc1cccc(NC(=O)C2CCC(CNS(=O)(=O)c3ccc4c(c3)CC(C)N4C(C)=O)CC2)c1 (configuration not stated)	24	-7	30%	23µM*	-14%	18µM*
Cc1ccccc1COc1ccc2c(C)cc(=O)oc2c1	nt	0	nt	nt	nt	nt
CCCn1c(/C=C/c2ccco2)nc2ccccc21	-16	1	-38%	16µM*	?	?
Cc1cc(NC(=O)CSc2nnc(CNc3ccc(F)cc3)n2C2CCCCC2)no1	-9	2	22%	10µM*	-9%	?
O=C(Nc1ccc2c(c1)OCCO2)C1c2ccccc2OCC(=O)N1CCc1ccccc1 (configuration not stated)	-14	-14	nt	-1%	nt	-2%
CCOc1ccccc1C(=O)NC(C)CCc1ccccc1 (configuration not stated)	13	-3	nt	?	nt	16µM*
Cc1[nH]n(-c2ccccc2)c(=O)c1C(c1ccc(C(=O)O)cc1)c1c(C)[nH]n(-c2ccccc2)c1=O	-1	8	-10%	?	-17%	?

Compound activity deposited in PubChem by National Center for Advancing Translational Sciences (NCATS).
